Screening data deposited in PubChem by The Scripps Research Institute Molecular Screening Center.
MITF inh – blocks human microphthalmia-associated transcription factor. hit rate 0.91% among 650,000. O75030. inhibition, % at 2.6 µM. AlphaScreen MITF homodimerization, bead proximity signal; in the data active = inhibition above about 50%;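 also: 0% = vehicle wells with protein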
GPR151 ag – human GPR151 activation. PathHunter beta-arrestin GPR151 cells, luminescence. activation, % at 11.2 µM. hit rate 1% among 650,000. AID 1508602; in the data active = activation above about 4.9%;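 also: 0% = median of compound wells and 100% = cells with positive control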
Target sequence (Q8TDV0 whole entry, looked up): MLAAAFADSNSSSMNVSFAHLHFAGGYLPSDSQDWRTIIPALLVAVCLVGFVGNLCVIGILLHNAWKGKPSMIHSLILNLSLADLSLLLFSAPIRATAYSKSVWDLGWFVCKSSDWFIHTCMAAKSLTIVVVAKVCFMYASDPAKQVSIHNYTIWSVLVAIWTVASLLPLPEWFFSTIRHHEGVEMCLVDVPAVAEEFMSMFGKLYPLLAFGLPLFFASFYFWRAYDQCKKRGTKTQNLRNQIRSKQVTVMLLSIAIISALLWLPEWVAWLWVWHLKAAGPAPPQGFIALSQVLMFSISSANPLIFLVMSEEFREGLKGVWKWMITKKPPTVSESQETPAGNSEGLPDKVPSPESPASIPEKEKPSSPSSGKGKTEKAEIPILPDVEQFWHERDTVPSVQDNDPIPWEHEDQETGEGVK
TEAD-YAP block – TEAD-YAP interaction inhibition; HEK-TIYL cells, TEAD-Gal4/YAP UAS-luciferase luminescence; inhibition, % at 9.12 µM; hit rate 1.4% among 640,000; AID 1259422; in the data active = inhibition above about 32%;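 also: 0% = median of test compound wells and 100% = reference inhibitor wells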
FBW7 act – activators of human E3 ligase FBW7. hit rate 0.13% among 650,000. AID 1259310. AlphaScreen FBW7–phospho-cyclin E peptide binding, activator screen. normalized activity (activation), % at 26.1 µM. Q969H0; in the data active = normalized activity above about 1.9%;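 also: purified mutant Fbw7 with reduced substrate affinity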
GPR151 conf act – confirmation of human GPR151 activators; shares compounds with GPR151 ag; GPR151 PathHunter beta-arrestin cells, luminescence, 90 min; % of EA-reagent control over plate median; activation, % at 11.2 µM; 6,700 tested, under 10 active;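 active = mean percent activation across replicates above the confirmation screen cutoff of 4.91%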
GPR119 counter – activates human GPR119 in a GPR151 counter-screen. GPR119 PathHunter beta-arrestin cells, luminescence, 90 min; 0 = compound-well median, 100 = enzyme-acceptor control. shares compounds with GPR151 ag. activation, % at 11.2 µM. hit rate 0.3% among 6,700. AID 1508611;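 active = mean percent activation in the counterscreen above 29.09%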;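 also: counterscreen on off-target GPR119 to flag nonselective hits from the GPR151 activator screen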
* = called active by the depositor; / = not tested or not shown. In the library only some 3.5% were active in any assay of this set; here they are far more common.

SMILES	MITF inh	GPR151 ag	TEAD-YAP block	FBW7 act	GPR151 conf act	GPR119 counter
Cc1nn(S(=O)(=O)c2ccc([N+](=O)[O-])cc2)c(C)c1Sc1ccc([N+](=O)[O-])cc1	12	-2	4	0	/	/
O=C(COC(=O)C1CC(O)CN1C(=O)Oc1ccccc1)c1ccc([N+](=O)[O-])cc1 (configuration not stated)	-4	-1	2	-1	/	/
O=C(O)c1cc(N=Cc2nc(-c3ccc(Cl)cc3)oc2O)ccc1O	11	1	-1	0	/	/
COCCNC(=O)[C@@H]1C[C@H](NCc2ccccc2)CN1Cc1ccccc1Cl	5	8.5*	-4	1	0	1
CCCC1NC(=S)N(C2CCCCC2)C1=O (configuration not stated)	-9	1	-7	0	/	/
O=C(CSc1ncnc2c1oc1ccccc12)N1CCCCC1	10	3	-4	0	/	/
COc1ccccc1CNC(=O)c1cc2c(=O)n3cccc(C)c3nc2n1C	6	0	1	0	/	/
C=CCN1C(=O)/C(=C\c2cc(Cl)c(O)c(OCC)c2)C(=O)NC1=S	6	7.4*	-11	0	-1	0
Cc1nc(CNc2nncc(-c3ccc(Cl)cc3)n2)cs1	0	9.4*	-24	0	-1	3
Cc1nc2c(C(=O)N3CCCC3)cnn2c(C)c1Cc1cccc(Cl)c1	15	5.5*	-14	0	1	14
O=C1/C(=C\c2ccccc2)SC(=S)N1Cc1ccco1	10	1	4	0	/	/
O=c1nc2s/c(=C\c3ccc(-c4ccc(F)cc4F)o3)c(=O)n2c2sc3c(c12)CCCC3	9	5.0*	-3	0	0	-2
COc1cc(NC(=O)Cc2ccc(F)cc2)c(OC)cc1Cl	2	5.0*	-5	1	0	-5
O=C(CSc1cccc[n+]1[O-])N1CCCCCC1	2	2	2	0	/	/
Cc1cc(-c2nnc3n2CCC3)c(C)n1-c1ccccc1	10	5.7*	-12	0	-1	-2
O=C(CSc1ncc(-c2ccccc2)[nH]1)Nc1cccc(F)c1	6	0	-11	0	/	/
O=C(NC1CC1)c1cncc(-c2ccccc2)c1	-1	1	4	0	/	/
COc1cccc(/C=N/NC(=O)c2cccc(Cn3cccn3)c2)c1O	11	-1	-3	0	/	/
COc1ccc(CCNC(=O)CSc2nc3ccccc3c(=O)n2CCc2ccc(OC)c(OC)c2)cc1OC	-4	0	6	0	/	/
COc1ccc(OC)c(C(C)NC(=O)c2ccc(F)cc2)c1 (configuration not stated)	26	5.4*	5	0	0	-3
COc1ccc(/C=N\Nc2nnc3c(n2)[nH]c2c(C)cccc23)cc1OC	13	9.7*	-12	1	0	8
CCCCc1ccc(NC(=O)c2ccccc2)cc1	10	-6	-12	0	/	/
CC(C)c1ccc(CN2CCc3nnc(CNC(=O)c4ccccn4)n3CC2)cc1	12	1	-17	0	/	/
O=C(N/C(=C/c1ccc(Cl)cc1)C(=O)N1CCOCC1)c1ccccc1Br	10	6.3*	12	0	-1	-13
COc1ccccc1CN1CCNC(=O)C1CC(=O)NCc1csc(C)n1 (configuration not stated)	-3	5.8*	-24	0	0	-2
SMILES	MITF inh	GPR151 ag	TEAD-YAP block	FBW7 act	GPR151 conf act	GPR119 counter
CCOc1ccc(S(=O)(=O)n2cnc3ccccc32)cc1C	9	0	1	0	/	/
COc1ccccc1NC(=O)CCSCCC(=O)Nc1ccccc1OC	-11	-1	3	0	/	/
Cc1cc(C)nc(-n2nc(C)c(C(O)(CC(=O)C(F)(F)F)C(F)(F)F)c2N)n1 (configuration not stated)	0	11*	-8	0	0	-3
CN1CCN(c2ccc(NC(=O)COc3ccccc3[N+](=O)[O-])cc2)CC1	15	1	6	0	/	/
FC(F)(F)c1ccc(Cn2cnc3c(NCc4cccnc4)nc(Nc4ccncn4)nc32)cc1	19	-3	-15	0	/	/
CC(C)(C)NS(=O)(=O)c1cc(Br)cc2c1N(C(=O)C1CC1)CC2	-6	1	-5	0	/	/
CCC(=O)Nc1cccc(NC(=S)NC(=O)c2ccccc2OC)c1	12	8.8*	-50	0	0	-9
CC1CCCN(C2(O)C(=O)Nc3c(C(F)(F)F)cccc32)C1 (configuration not stated)	-4	1	-12	0	/	/
O=C(NNc1ccccc1)NNc1ccccc1	13	0	12	0	/	/
CCc1ccc(NC(=O)CSC2=C(C#N)C(c3ccc(C)o3)C3=C(CCCC3=O)N2)cc1 (configuration not stated)	2	0	20	1	/	/
CCOCCn1ccc2c(OCC(=O)NCCOC)cccc2c1=O	8	14*	0	0	1	2
CCCNS(=O)(=O)c1ccc(F)c(C(=O)Nc2cc(Cl)ccc2OC)c1	8	5.8*	-10	1	-1	-2
COC(=O)C(Cc1ccccc1)NC(=O)C(Cc1ccccc1)NC(=O)OCc1ccccc1 (configuration not stated)	-6	1	1	0	/	/
O=c1cc(CN2CCN(c3cccc(Cl)c3)CC2)occ1OCc1ccccc1	-1	6.8*	3	0	0	-4
Cc1cc(C)nc(CCNC(=O)CC2C(=O)NCCN2Cc2ccoc2)n1 (configuration not stated)	-2	0	-7	0	/	/
COc1ccc(C2CC(c3ccc(OC(F)F)cc3)n3ncnc3N2)cc1 (configuration not stated)	-22	7.4*	-1	0	1	4
COc1cccc(N2C(=S)N(c3ccccc3)C3CS(=O)(=O)CC32)c1 (configuration not stated)	-11	2	-1	0	/	/
NC(=O)c1nn(CC(=O)NCc2ccc(Cl)cc2)c(=O)c2ccccc12	-3	1	2	0	/	/
CC(C)(C)OC(=O)N1CCC[C@@H]1C(=O)Nc1ccc2[nH]ncc2c1	19	5.8*	-3	0	0	-6
CCOc1ccc(CC(=O)NCCc2c(C)[nH]c3c(C)ccc(F)c23)cc1OCC	2	6.5*	-3	0	-1	-12
CC(=O)C1=C(O)C(=O)NC1c1ccccc1[N+](=O)[O-] (configuration not stated)	12	0	-7	0	/	/
COc1ccc(OC)c(NC(=O)CC(Cc2ccc(Cl)cc2)C(=O)O)c1 (configuration not stated)	8	5.2*	6	0	0	-7
Cc1nnc(SCc2ccc(Cl)cc2)nc1C	7	5.2*	-22	0	0	-5
